Source: PubChem (several laboratories)
An excerpt weighted towards active compounds, which were near 3.8% of everything screened.
A1 inh – caspase 3/7 activation in MEF A1-2A-BIM cells, primary screen, A1 inhibitor project, cell-based, luminescence, HTS | caspase activation, % (test concentration not listed) | 0.066% of 330,000 active | Caspase-Glo 3/7 luminescence, 3 h; percent of clofoctol response, vehicle zero;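 active = over half of replicate activation scores above 10%, or exactly half above 10 with the replicate mean above 10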
Jurkat NFkB inh – inhibitors of induced NF-kB luciferase reporter, primary screen, TCR NF-kB activation inhibitor project, cell-based, luminescence, uHTS. Jurkat, PMA/ionomycin-induced NF-kB luciferase reporter. inhibition, % at 4 µM. 0.53% of 330,000 active. AID 435003, 2010; in the data active = inhibition above about 50%
Beta cell apopt – inhibitors of cytokine-induced beta cell apoptosis, primary screen, luminescence. INS-1E cytokine-induced death, ATP luminescence, 48 h; percent of positive-control rescue, neutral wells zero. protection from apoptosis, % (no concentration beside the values). 0.8% of 300,000 active. AID 435005, 2010;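 active = Every replicate reaches about 75%, or at least half do and their mean reaches it too, limit read from the data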;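 note: 0% = cytokine-treated negative control wells and 100% = positive control rescue; higher means more ATP so stronger rescue from cytokine killing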
697 NFkB inh – inhibitors of PMA/ionomycin-induced NF-kB reporter, 697 cells, primary screen, B-cell NF-kB inhibitor project, cell-based, luminescence, uHTS. inhibition, % at 4 µM. 0.33% of 330,000 active. 697 B-cell NF-kB luciferase reporter, 16 h; in the data active = inhibition above about 35%
NTR1 ag – agonists of human NTR1, primary screen, imaging, U2OS cells, beta-arrestin-GFP, high content. activation, % at 20 µM. NTR1-U2OS beta-arrestin-GFP spot imaging, agonist mode. Neurotensin receptor type 1 (Homo sapiens), P30989. 0.17% of 330,000 active. AID 493036, 2011;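 active = activation at or above 40% of the spot to cytoplasm intensity ratio, with at least 20 cells analyzed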;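 note: 0% = DMSO without peptide and 100% = 100 nM NTR1 peptide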
Mdm2-MdmX inh – inhibitors of human Mdm2-MdmX association, primary screen, cell-based, luminescence, split luciferase, SaOS-2, uHTS; SaOS-2 split-luciferase Mdm2/MdmX complementation; inhibition, % at 8 µM; 3% of 330,000 active; AID 485346, 2010;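 active = inhibition of at least 50% at 8 µM in the primary screen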
Jurkat NFkB conf – PMA/ionomycin-induced NF-kB reporter inhibitors, Jurkat retest, confirmation, T-cell NF-kB inhibitor project, cell-based, luminescence, single concentration. 27% of 2,700 active. Jurkat NF-kB luciferase, 16 h. inhibition, % at 4 µM. shares compounds with Jurkat NFkB inh;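 active = inhibition reaching about 45% at 4 µM in either replicate, limit read from the data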;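 note: plate controls were PMA/ionomycin stimulated DMSO wells for no effect and unstimulated DMSO wells for full effect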
697 NFkB conf – PMA/ionomycin-induced NF-kB reporter inhibitors, 697 retest, confirmation, B-cell NF-kB inhibitor project, cell-based, luminescence, single concentration; shares compounds with 697 NFkB inh; 697 B-cell NF-kB luciferase, 16 h; inhibition, % at 4 µM; 35% of 2,000 active; AID 449746, 2010; in the data active = inhibition mostly above about 28%, no sharp cut-off; inactive = mostly below about 22%
Mdm2 MdmX conf – Mdm2-MdmX complex disruptors, retested hits, confirmation, luminescence, single concentration; shares compounds with Mdm2-MdmX inh; Mdm2-MdmX binding, luminescent assay; inhibition, % at 8 µM; 55% of 10,000 active; AID 489028, 2010; in the data active = inhibition above about 40%
Full FLuc ctr – full-length luciferase signal inhibition, confirmation, counter-screen for Mdm2/MdmX interaction inhibitor project, cell-based, single concentration, SaOS-2 | AID 504607, 2011 | shares compounds with Mdm2-MdmX inh | SaOS-2 full-length luciferase counterscreen, luminescence | inhibition, % at 8 µM | 77% of 6,200 active;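 active = mean inhibition at 8 µM reaching about 37%, which flags the compound as non-specific, limit read from the data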;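 note: p53-null SaOS-2 cells with luciferase driven by a doxycycline-inducible promoter; compound on cells about two nights before reading with doxycycline added after day one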
* marks the source's active call; other numbers are inactive results.

For Cc1ccc(C(=O)c2coc3c2C(=O)C(=O)c2ccccc2-3)cc1 the results were A1 inh -1, Jurkat NFkB inh -61, Beta cell apopt 1, 697 NFkB inh -58, NTR1 ag 5 and Mdm2-MdmX inh -72.
`COc1ccc(-c2c(-c3cc(OC)c(OC)c(OC)c3)noc2C)cn1` gave A1 inh 0, Jurkat NFkB inh 66*, Beta cell apopt 19, 697 NFkB inh -45, NTR1 ag -2, Mdm2-MdmX inh 54*, Jurkat NFkB conf 34, Mdm2 MdmX conf 55* and Full FLuc ctr 74*.
For Cc1ccc(C2=NN(C(=O)CSc3nccn3C)C(c3ccco3)C2)cc1 (stereo not given) the results were A1 inh 0, Jurkat NFkB inh 63*, 697 NFkB inh 8, NTR1 ag 1, Mdm2-MdmX inh 65*, Jurkat NFkB conf 20, Mdm2 MdmX conf 57* and Full FLuc ctr 68*.
`Cc1csc2sc(-c3ccnc(SCC(=O)NCc4ccccc4)n3)c(C)c12` gave A1 inh 1, Jurkat NFkB inh 69*, 697 NFkB inh -42, NTR1 ag 4, Mdm2-MdmX inh 56*, Jurkat NFkB conf 42, Mdm2 MdmX conf 59* and Full FLuc ctr 86*.
CSc1sc(C(=O)NCC2CC2)cc1S(=O)(=O)C(C)C was read as A1 inh 0, Jurkat NFkB inh 1, Beta cell apopt -1, 697 NFkB inh -18, NTR1 ag 0 and Mdm2-MdmX inh 9.
COc1ccc(-c2c(C)nc3c(-c4ccc(F)cc4)cnn3c2N)cc1 was read as A1 inh -1, Jurkat NFkB inh -183, Beta cell apopt 2, 697 NFkB inh -207, NTR1 ag 0, Mdm2-MdmX inh 32 and Jurkat NFkB conf -73.
`CCCCC(=O)NC(c1ccc(N(C)C)cc1)c1ccc2cccnc2c1O` (stereo not given) gave A1 inh 0, Jurkat NFkB inh 54*, Beta cell apopt 94*, 697 NFkB inh -23, NTR1 ag 1, Mdm2-MdmX inh 75*, Jurkat NFkB conf 77*, Mdm2 MdmX conf 86* and Full FLuc ctr 24.
`COc1cc(C2C3=C(Nc4ncnn42)c2ccccc2CC3)cc(OC)c1OC` (stereo not given) gave A1 inh 0, Jurkat NFkB inh 75*, Beta cell apopt 35, 697 NFkB inh 4, NTR1 ag 4, Mdm2-MdmX inh 66*, Jurkat NFkB conf 61*, Mdm2 MdmX conf 67* and Full FLuc ctr 131*.
For Cc1ccc(NC(=O)c2noc3c2CCCCC3)cc1C the results were A1 inh -5, Jurkat NFkB inh -248, Beta cell apopt -7, 697 NFkB inh -317, NTR1 ag 0, Mdm2-MdmX inh -124, Jurkat NFkB conf -114 and 697 NFkB conf -306.
For Cc1ccc(C(=O)Nc2ccc3ccccc3c2)cc1 the results were A1 inh -9, Jurkat NFkB inh -112, Beta cell apopt 3, 697 NFkB inh -368, NTR1 ag 0, Mdm2-MdmX inh -53 and 697 NFkB conf -447.
For O=C(CCl)N=c1sccn1Cc1ccc(Cl)cc1Cl the results were A1 inh 3, Jurkat NFkB inh 97*, Beta cell apopt 69, 697 NFkB inh 98*, NTR1 ag 12, Mdm2-MdmX inh 100*, Jurkat NFkB conf 69*, 697 NFkB conf 102*, Mdm2 MdmX conf 100* and Full FLuc ctr 54*.
Cc1ccc(Nc2nc(-c3c(C)nc4ccccn34)cs2)cc1 was read as Jurkat NFkB inh 83*, 697 NFkB inh -396, NTR1 ag 11, Mdm2-MdmX inh 89*, Jurkat NFkB conf 62*, 697 NFkB conf -54, Mdm2 MdmX conf 73* and Full FLuc ctr 81*.
`CCCC(=O)Nc1cccc(S(=O)(=O)N(C)c2ccccc2)c1` gave A1 inh 0, Jurkat NFkB inh 1, Beta cell apopt -5, 697 NFkB inh 1, NTR1 ag 3 and Mdm2-MdmX inh 20.
COc1cc(-c2noc(C)c2C#Cc2ccccn2)cc(OC)c1OC was read as A1 inh 1, Jurkat NFkB inh 60*, Beta cell apopt 2, 697 NFkB inh -26, NTR1 ag 0, Mdm2-MdmX inh 65*, Jurkat NFkB conf 37, Mdm2 MdmX conf 78* and Full FLuc ctr 77*.
For COc1ccc(Br)cc1S(=O)(=O)Nc1ccc(Cl)cn1 the results were A1 inh 1, Jurkat NFkB inh 4, Beta cell apopt -7, 697 NFkB inh -5, NTR1 ag 3 and Mdm2-MdmX inh 14.
For c1ccc2sc(Nc3nc4cc5c(cc4s3)OCO5)nc2c1 the results were A1 inh -1, Jurkat NFkB inh -148, Beta cell apopt 5, 697 NFkB inh -290, NTR1 ag 9, Mdm2-MdmX inh -57 and 697 NFkB conf -324.
Cc1ccc(O)c(-c2cc(-c3ccc(F)cc3)no2)c1 was read as A1 inh -6, Jurkat NFkB inh -193, 697 NFkB inh -230, NTR1 ag 0, Mdm2-MdmX inh -172 and Jurkat NFkB conf -144.
Cc1cc(NCCCn2ccnc2)n2ncc(-c3ccc(Cl)cc3)c2n1 was read as A1 inh 0, Jurkat NFkB inh -215, Beta cell apopt 15, 697 NFkB inh -168, NTR1 ag 2, Mdm2-MdmX inh 60*, Jurkat NFkB conf -101, Mdm2 MdmX conf 86* and Full FLuc ctr 52*.
